From PubChem BioAssay (EPA / NIEHS)
The source made the active and inactive calls. Rule for the calls: active = hit-call score of the fitted dose curve at least 0.9, where 1 is the maximum; inactive = score below 0.9.

Key:
Conditions in all cases: mRNA level, 48 h; actives raise or lower the signal
[1] = read-out: Cytochrome P450 (CYP1A2), CYP1A2 (gene 1544); assay: LTEA_HepaRG_CYP1A2: Life Technologies and Expression Analysis (LTEA) Assay for Cytochrome P450 (CYP1A2) using HepaRG (AID 2283479)
Outline: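 Assesses CYP1A2 mRNA in human HepaRG liver cells after 48 h chemical exposure at up to 100 uM. Values come from qRT-PCR with bidirectional curve fitting relative to DMSO.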

[2] = read-out: cysteine-aspartic acid protease (CASP8), CASP8 (gene 841); assay: LTEA_HepaRG_CASP8: Life Technologies and Expression Analysis (LTEA) Assay for cysteine-aspartic acid protease (CASP8) using HepaRG (AID 2283480)
Outline: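 HepaRG, 48 h exposure, duplicate wells; 8 conc, half-log from 100 uM, 0.5% DMSO. Serum-free induction medium. CASP8 mRNA by TaqMan qRT-PCR, norm. ACTB/GAPDH/POLR2A; gain/loss fitted vs DMSO.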

[3] = read-out: Cytochrome P450 (CYP2B6), CYP2B6 (gene 1555); assay: LTEA_HepaRG_CYP2B6: Life Technologies and Expression Analysis (LTEA) Assay for Cytochrome P450 (CYP2B6) using HepaRG (AID 2283481)
Outline: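 Using 48 h treatment of HepaRG cells in serum-free induction medium, concentrations spanned half-log steps from 100 uM in 0.5% DMSO vehicle. CYP2B6 mRNA induction or loss is scored by qRT-PCR against DMSO.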

[4] = read-out: Cytochrome P450 2C19 (Homo sapiens) (UniProt P33261); assay: LTEA_HepaRG_CYP2C19: Life Technologies and Expression Analysis (LTEA) Assay for CYP2C19 using HepaRG (AID 2283482)
Outline: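 Human HepaRG liver cells received test chemicals for 48 h (highest 100 uM, half-log dilutions in 0.5% DMSO). CYP2C19 mRNA induction or loss is read by multiplexed qRT-PCR and fitted in both directions versus vehicle.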

CYP2C8 (gene 1558) = assay: LTEA_HepaRG_CYP2C8: Life Technologies and Expression Analysis (LTEA) Assay for CYP2C8 using HepaRG (AID 2283483)
Outline: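 CYP2C8 mRNA induction or loss, by qRT-PCR normalized to ACTB/GAPDH/POLR2A, is read in HepaRG cells after 48 h treatment. Concentrations run from 100 uM down in half-log dilutions, with 0.5% DMSO as vehicle and baseline.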

CYP2C9 (gene 1559) = assay: LTEA_HepaRG_CYP2C9: Life Technologies and Expression Analysis (LTEA) Assay for CYP2C9 using HepaRG (AID 2283484)
Outline: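 Cells plated 48 h, switched to serum-free induction medium, then treated in duplicate for 48 h at eight concentrations (max 100 uM, 0.5% DMSO). RNA then analysed by qRT-PCR for CYP2C9; curves fitted in both directions relative to DMSO.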

CYP2E1 (gene 1571) = assay: LTEA_HepaRG_CYP2E1: Life Technologies and Expression Analysis (LTEA) Assay for CYP2E1 using HepaRG (AID 2283485)
Outline: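 Human liver line HepaRG, plated 48 h, then serum-free induction medium + chemical x 48 h; 8-pt CRC from 100 uM, half-log, 0.5% DMSO, n=2. Readout: CYP2E1 mRNA qRT-PCR vs ACTB/GAPDH/POLR2A; bidirectional fit vs DMSO.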

CYP4A11 (gene 1579) = assay: LTEA_HepaRG_CYP4A11: Life Technologies and Expression Analysis (LTEA) Assay for CYP4A11 using HepaRG (AID 2283486)
Outline: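 Readout is CYP4A11 mRNA induction or suppression (qRT-PCR, ACTB/GAPDH/POLR2A normalization) in human HepaRG cells after 48 h chemical treatment, concentrations to 100 uM in 0.5% DMSO, fitted bidirectionally against vehicle.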

[5] = read-out: Cytochrome P450 3A4 (Homo sapiens) (UniProt P08684); assay: LTEA_HepaRG_CYP3A4: Life Technologies and Expression Analysis (LTEA) Assay for CYP3A4 using HepaRG (AID 2283487)
Outline: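 CYP3A4 transcript measured by TaqMan qRT-PCR and normalized to three housekeeping genes after 48 h chemical exposure of human HepaRG cells. Top concentration 100 uM, half-log steps, 0.5% DMSO vehicle; gain or loss fitted against DMSO baseline.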

[6] = read-out: DNA damage-inducible transcript 3 (DDIT3), DDIT3 (gene 1649); assay: LTEA_HepaRG_DDIT3: Life Technologies and Expression Analysis (LTEA) Assay for DNA damage-inducible transcript 3 (DDIT3) using HepaRG (AID 2283488)
Outline: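 HepaRG plated 48 h, switched to serum-free induction medium, dosed 48 h (100 uM top, half-log, 8 pts, 0.5% DMSO, n=2); RNA isolated; DDIT3 by qRT-PCR; bidirectional curve fit vs DMSO.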

[7] = read-out: Pro-epidermal growth factor (Homo sapiens) (UniProt P01133); assay: LTEA_HepaRG_EGF: Life Technologies and Expression Analysis (LTEA) Assay for Epidermal growth factor (EGF) using HepaRG (AID 2283489)
Outline: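 EGF expression changes in human HepaRG cells are scored by bidirectional fitting relative to 0.5% DMSO controls. Chemicals are tested at eight half-log concentrations up to 100 uM for 48 h in serum-free induction medium.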

[8] = read-out: Early growth response protein 1 (EGR1) transcription factor, EGR1 (gene 1958); assay: LTEA_HepaRG_EGR1: Life Technologies and Expression Analysis (LTEA) Assay for Early growth response protein 1 (EGR1) transcription factor using HepaRG (AID 2283490)
Outline: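 Read-out is EGR1 mRNA level by qRT-PCR, normalized to three housekeeping genes and analysed for gain or loss of signal against 0.5% DMSO. Source cells: human HepaRG, treated 48 h at up to 100 uM in half-log dilutions.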

[9] = read-out: Ezrin (EZR), EZR (gene 7430); assay: LTEA_HepaRG_EZR: Life Technologies and Expression Analysis (LTEA) Assay for Ezrin (EZR) using HepaRG (AID 2283491)
Outline: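 HepaRG, 48 h chemical exposure, 8-pt half-log series from 100 uM, 0.5% DMSO vehicle, duplicates. Read-out: EZR mRNA by TaqMan qRT-PCR (Fluidigm array), housekeeping-normalized; bidirectional curve fit vs DMSO baseline.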

CYP3A5 (gene 1577) = assay: LTEA_HepaRG_CYP3A5: Life Technologies and Expression Analysis (LTEA) Assay for CYP3A5 using HepaRG (AID 2283493)
Outline: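 HepaRG plated 48 h, switched to serum-free induction medium, chemicals added 48 h (max 100 uM, half-log, 0.5% DMSO). RNA isolated; CYP3A5 by TaqMan qRT-PCR. Gain/loss vs DMSO.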

[10] = read-out: Fatty Acid-Binding Protein 1 (FABP1), FABP1 (gene 2168); assay: LTEA_HepaRG_FABP1: Life Technologies and Expression Analysis (LTEA) Assay for Fatty Acid-Binding Protein 1 (FABP1) using HepaRG (AID 2283494)
Outline: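 HepaRG, 48 h post-plating switched to serum-free induction medium, then dosed 48 h (duplicate, 8 pts, ≤100 uM, 0.5% DMSO). RNA → Fluidigm TaqMan qRT-PCR, FABP1 normed to ACTB/GAPDH/POLR2A. Bidirectional curve fit vs DMSO.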

[11] = read-out: Cytochrome P450 7A1 (Homo sapiens) (UniProt P22680); assay: LTEA_HepaRG_CYP7A1: Life Technologies and Expression Analysis (LTEA) Assay for Cytochrome P450 7A1 (CYP7A1) using HepaRG (AID 2283496)
Outline: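 HepaRG cells plated 48 h, then switched to serum-free induction medium and exposed in duplicate for 48 h to 8-point half-log series from 100 uM in 0.5% DMSO. CYP7A1 mRNA by qRT-PCR (TaqMan), normalized to ACTB/GAPDH/POLR2A; bidirectional fit versus DMSO.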

[12] = read-out: Glutathione S-Transferase (GSTA2), GSTA2 (gene 2939); assay: LTEA_HepaRG_GSTA2: Life Technologies and Expression Analysis (LTEA) Assay for Glutathione S-Transferase (GSTA2) using HepaRG (AID 2283497)
Outline: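 HepaRG, 48 h dosing, 8-pt half-log CRC from 100 uM, 0.5% DMSO vehicle, n=2; RNA → Fluidigm TaqMan qRT-PCR; GSTA2 vs ACTB/GAPDH/POLR2A; gain/loss fit vs DMSO.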

[13] = read-out: Cytochrome P450 4A22 (Homo sapiens) (UniProt Q5TCH4); assay: LTEA_HepaRG_CYP4A22: Life Technologies and Expression Analysis (LTEA) Assay for Cytochrome P450 4A22 (CYP4A22) using HepaRG (AID 2283495)
Outline: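 Cryopreserved HepaRG cells, plated and cultured 48 h, then switched to serum-free induction medium and treated 48 h (duplicates, up to 100 uM, half-log steps, 0.5% DMSO). Expression change of CYP4A22 was fitted bidirectionally against vehicle.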

Sequence of Cytochrome P450 2C19 (Homo sapiens) (P33261 whole entry, looked up): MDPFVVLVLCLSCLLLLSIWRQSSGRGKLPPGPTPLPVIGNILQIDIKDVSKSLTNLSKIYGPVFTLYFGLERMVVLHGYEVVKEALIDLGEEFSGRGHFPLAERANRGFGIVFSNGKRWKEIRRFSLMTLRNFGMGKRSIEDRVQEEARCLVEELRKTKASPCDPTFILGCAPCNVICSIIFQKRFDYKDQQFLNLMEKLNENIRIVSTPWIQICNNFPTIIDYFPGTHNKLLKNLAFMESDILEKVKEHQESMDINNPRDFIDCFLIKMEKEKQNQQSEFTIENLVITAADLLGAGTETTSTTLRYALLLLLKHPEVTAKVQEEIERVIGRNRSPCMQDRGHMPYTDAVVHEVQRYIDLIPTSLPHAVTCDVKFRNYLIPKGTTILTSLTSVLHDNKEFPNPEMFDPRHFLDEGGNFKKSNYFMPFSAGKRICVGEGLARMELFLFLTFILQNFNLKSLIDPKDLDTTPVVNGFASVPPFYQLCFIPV
Sequence of Cytochrome P450 3A4 (Homo sapiens) (P08684 whole entry, looked up): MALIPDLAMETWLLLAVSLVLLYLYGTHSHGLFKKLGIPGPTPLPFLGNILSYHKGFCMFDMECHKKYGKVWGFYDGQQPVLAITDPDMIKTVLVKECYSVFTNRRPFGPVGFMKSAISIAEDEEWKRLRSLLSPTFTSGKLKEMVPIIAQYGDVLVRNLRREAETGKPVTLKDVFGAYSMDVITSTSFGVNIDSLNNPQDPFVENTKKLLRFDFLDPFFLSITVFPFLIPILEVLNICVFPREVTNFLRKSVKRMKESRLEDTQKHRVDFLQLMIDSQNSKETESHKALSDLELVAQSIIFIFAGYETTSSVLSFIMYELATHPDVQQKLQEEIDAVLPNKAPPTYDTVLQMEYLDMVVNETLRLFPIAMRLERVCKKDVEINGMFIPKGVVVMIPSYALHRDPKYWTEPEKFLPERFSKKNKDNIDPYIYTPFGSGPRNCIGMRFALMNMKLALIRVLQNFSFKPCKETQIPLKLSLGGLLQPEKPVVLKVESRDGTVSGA

Question: Which outcome [1] does the source give for `CCC(=C(c1ccc(O)cc1)c1ccc(OCCN(C)C)cc1)c1ccccc1` here?
Answer: inactive

Question: What about the AC50 [2] of the same compound?
Answer: 75.9 µM (active)

Question: And the AC50 [3]?
Answer: 3.08 µM (active)

Question: And the AC50 [4]?
Answer: 91.4 µM (active)

Question: And the AC50 (CYP2C8 (gene 1558))?
Answer: 2.39 µM (active)

Question: And the outcome (CYP2C9 (gene 1559))?
Answer: inactive

Question: What about the outcome (CYP2E1 (gene 1571)) of the same compound?
Answer: inactive

Question: And the AC50 (CYP4A11 (gene 1579))?
Answer: 84.4 µM (active)

Question: And the AC50 [5]?
Answer: 2.51 µM (active)

Question: And the AC50 [6]?
Answer: 72.8 µM (active)

Question: What about the outcome [7] of the same compound?
Answer: inactive

Question: What about the AC50 [8] of the same compound?
Answer: 76.5 µM (active)

Question: What about the outcome [9] of the same compound?
Answer: inactive

Question: What about the AC50 (CYP3A5 (gene 1577)) of the same compound?
Answer: 92.9 µM (active)

Question: And the outcome [10]?
Answer: inactive

Question: And the outcome [11]?
Answer: inactive

Question: What about the outcome [12] of the same compound?
Answer: inactive

Question: Which outcome [1] does the source give for `COCC(C)OCC(C)O` (centres undefined) here?
Answer: inactive

Question: And the outcome [2]?
Answer: inactive

Question: What about the outcome [3] of the same compound?
Answer: inactive

Question: And the outcome [4]?
Answer: inactive

Question: What about the outcome (CYP2C8 (gene 1558)) of the same compound?
Answer: inactive

Question: And the outcome (CYP2C9 (gene 1559))?
Answer: inactive

Question: What about the outcome (CYP2E1 (gene 1571)) of the same compound?
Answer: inactive

Question: What about the outcome (CYP4A11 (gene 1579)) of the same compound?
Answer: inactive

Question: And the outcome [5]?
Answer: inactive

Question: What about the outcome [7] of the same compound?
Answer: inactive

Question: And the outcome [8]?
Answer: inactive

Question: What about the outcome [9] of the same compound?
Answer: inactive

Question: And the outcome (CYP3A5 (gene 1577))?
Answer: inactive

Question: What about the outcome [10] of the same compound?
Answer: inactive

Question: And the outcome [13]?
Answer: inactive

Question: And the outcome [11]?
Answer: inactive

Question: What about the outcome [12] of the same compound?
Answer: inactive

Question: How did the AC50 [1] turn out when `Cc1cc(CCN2CCN(c3nsc4ccccc34)CC2)cc2c1NC(=O)CC2(C)C` was run?
Answer: 12.6 µM (active)

Question: And the outcome [2]?
Answer: inactive

Question: And the AC50 [3]?
Answer: 79.7 µM (active)

Question: And the AC50 [4]?
Answer: 88.4 µM (active)

Question: And the AC50 (CYP2C8 (gene 1558))?
Answer: 82.5 µM (active)

Question: What about the AC50 (CYP2C9 (gene 1559)) of the same compound?
Answer: 80.3 µM (active)

Question: What about the AC50 (CYP2E1 (gene 1571)) of the same compound?
Answer: 66.2 µM (active)

Question: And the AC50 (CYP4A11 (gene 1579))?
Answer: 63.9 µM (active)

Question: What about the AC50 [5] of the same compound?
Answer: 92 µM (active)

Question: And the outcome [7]?
Answer: inactive

Question: And the outcome [8]?
Answer: inactive

Question: And the AC50 [9]?
Answer: 9.92 µM (active)

Question: And the outcome (CYP3A5 (gene 1577))?
Answer: inactive

Question: What about the AC50 [10] of the same compound?
Answer: 69.7 µM (active)

Question: And the AC50 [11]?
Answer: 80.6 µM (active)
